Results taken from the supplement of paper PMC10849652.
For some of these results: Of roughly 7,900 targets only a part is listed; those with a hit were picked by preference. For some of these results: About 0.6% of all pairs of compound and target were hits. For some of these results: Of roughly 8,800 targets only a part is listed; those with a hit were picked by preference. For some of these results: About 0.5% of all pairs of compound and target were hits.

Key:
[1] = compound: C1=CC=C(C=C1)[C@H](COC2=CC3=C(C=C2)NC(=O)N3)NC(=O)C4=CC=CN(C4=O)CC5=CC(=C(C=C5)F)F; experiment: log2 fold change, soluble protein after heating vs DMSO (PISA); higher = thermal stabilisation; K562 lysate, 10 uM; active = over 0.2 and 3.5 SD of the protein, either way, in both replicates (recomputed)
Method in brief: (§1)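 Dounce homogenisation of K562 pellets in PBS pH 7.4 with 1 mM MgCl2 produced a crude extract, used at 1 mg/mL protein. Exposure to 10 μM compound lasted 30 min, and aliquots were then heated for 3 min across 48°C-58°C, pooled and brought to 0.5% NP-40 at 4°C. The supernatant after 21,000xg for 90 min was quantified by TMTpro 16plex LC-MS/MS with channel sums equalised. Duplicate values are given as log-two fold change in thermal stability relative to solvent controls.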

[2] = compound: CC1=C(SC2=C1C(=N[C@H](C3=NN=C(N32)C)CC(=O)N)C4=CC=C(C=C4)Cl)C; experiment: as above
Method in brief: as §1

[3] = compound: CC1=C2C(=CC=C1)N=C(N(C2=O)C3=CC=CC=C3C)CN4C=NC5=C(N=CN=C54)N; experiment: as above
Method in brief: as §1

[4] = compound: Cc1sc2c(c1C)C(c1ccc(Cl)cc1)=N[C@@H](CC(=O)OC(C)(C)C)c1nnc(C)n1-2; experiment: as above
Method in brief: as §1

[5] = compound: c1ccc([C@@H]2C[C@H]2NC2CCNCC2)cc1; experiment: as above
Method in brief: as §1

[6] = compound: C1=CC=C(C=C1)[C@H](COC2=CC3=C(C=C2)NC(=O)N3)NC(=O)C4=CC=CN(C4=O)CC5=CC(=C(C=C5)F)F; experiment: log2 fold change, soluble protein after heating vs DMSO (PISA); higher = thermal stabilisation; K562 cells, 10 uM, 30 min; active = over 0.2 and 3.5 SD of the protein, either way, in both replicates (recomputed)
Method in brief: (§2)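 Soluble protein was quantified by TMTpro 16plex LC-MS/MS after channel sums were equalised. It was obtained as the supernatant after 21,000xg for 90 min from pooled aliquots of K562 cells (2×10^6 cells/mL, 10 μM compound, 30 min) heated for 3 min across 48°C-58°C and extracted in PBS with 0.5% NP-40 at 4°C. Thermal stability values are relative to control samples and come from duplicates. They are given as log2 fold changes.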

[7] = compound: CC1=C(SC2=C1C(=N[C@H](C3=NN=C(N32)C)CC(=O)N)C4=CC=C(C=C4)Cl)C; experiment: as above
Method in brief: as §2

[8] = compound: CC1=C2C(=CC=C1)N=C(N(C2=O)C3=CC=CC=C3C)CN4C=NC5=C(N=CN=C54)N; experiment: as above
Method in brief: as §2

[9] = compound: Cc1sc2c(c1C)C(c1ccc(Cl)cc1)=N[C@@H](CC(=O)OC(C)(C)C)c1nnc(C)n1-2; experiment: as above
Method in brief: as §2

[10] = compound: c1ccc([C@@H]2C[C@H]2NC2CCNCC2)cc1; experiment: as above
Method in brief: as §2

Measured: log2 fold change

ANXA5 (UniProt P08758)
inactive: [1] 0.031 | [2] 0.016 | [3] 0.013 | [4] 0.033 | [5] 0.075

ABL2 (UniProt P42684)
inactive: [1] -0.026 | [2] 0.016 | [3] 0 | [4] -0.14 | [5] -0.105

AGPS (UniProt O00116)
inactive: [1] -0.103 | [2] 0.016 | [3] 0.035 | [4] 0.019 | [5] -0.006

ARL13B (UniProt Q3SXY8)
inactive: [1] 0.087 | [2] 0.03 | [3] 0.012 | [4] 0.019 | [5] 0.145

AKR1B1 (UniProt P15121)
inactive: [1] 0.015 | [2] 0.066 | [3] 0.059 | [4] -0.146 | [5] -0.049

ANXA1 (UniProt P04083)
UniProt P04083, sequence (P04083 whole entry, looked up): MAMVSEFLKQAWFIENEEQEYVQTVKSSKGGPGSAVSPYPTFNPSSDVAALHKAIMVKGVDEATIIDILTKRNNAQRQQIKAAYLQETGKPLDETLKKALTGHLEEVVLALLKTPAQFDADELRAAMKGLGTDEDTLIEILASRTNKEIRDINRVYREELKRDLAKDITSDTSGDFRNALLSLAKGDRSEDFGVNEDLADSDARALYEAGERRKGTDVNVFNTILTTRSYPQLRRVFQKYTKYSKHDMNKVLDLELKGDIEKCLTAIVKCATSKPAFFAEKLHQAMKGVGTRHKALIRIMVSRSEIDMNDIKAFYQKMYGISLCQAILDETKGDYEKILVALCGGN
inactive: [1] -0.011 | [2] 0.005 | [3] -0.01 | [4] -0.019 | [5] -0.005

ACLY (UniProt P53396)
UniProt P53396, sequence (P53396 whole entry, looked up): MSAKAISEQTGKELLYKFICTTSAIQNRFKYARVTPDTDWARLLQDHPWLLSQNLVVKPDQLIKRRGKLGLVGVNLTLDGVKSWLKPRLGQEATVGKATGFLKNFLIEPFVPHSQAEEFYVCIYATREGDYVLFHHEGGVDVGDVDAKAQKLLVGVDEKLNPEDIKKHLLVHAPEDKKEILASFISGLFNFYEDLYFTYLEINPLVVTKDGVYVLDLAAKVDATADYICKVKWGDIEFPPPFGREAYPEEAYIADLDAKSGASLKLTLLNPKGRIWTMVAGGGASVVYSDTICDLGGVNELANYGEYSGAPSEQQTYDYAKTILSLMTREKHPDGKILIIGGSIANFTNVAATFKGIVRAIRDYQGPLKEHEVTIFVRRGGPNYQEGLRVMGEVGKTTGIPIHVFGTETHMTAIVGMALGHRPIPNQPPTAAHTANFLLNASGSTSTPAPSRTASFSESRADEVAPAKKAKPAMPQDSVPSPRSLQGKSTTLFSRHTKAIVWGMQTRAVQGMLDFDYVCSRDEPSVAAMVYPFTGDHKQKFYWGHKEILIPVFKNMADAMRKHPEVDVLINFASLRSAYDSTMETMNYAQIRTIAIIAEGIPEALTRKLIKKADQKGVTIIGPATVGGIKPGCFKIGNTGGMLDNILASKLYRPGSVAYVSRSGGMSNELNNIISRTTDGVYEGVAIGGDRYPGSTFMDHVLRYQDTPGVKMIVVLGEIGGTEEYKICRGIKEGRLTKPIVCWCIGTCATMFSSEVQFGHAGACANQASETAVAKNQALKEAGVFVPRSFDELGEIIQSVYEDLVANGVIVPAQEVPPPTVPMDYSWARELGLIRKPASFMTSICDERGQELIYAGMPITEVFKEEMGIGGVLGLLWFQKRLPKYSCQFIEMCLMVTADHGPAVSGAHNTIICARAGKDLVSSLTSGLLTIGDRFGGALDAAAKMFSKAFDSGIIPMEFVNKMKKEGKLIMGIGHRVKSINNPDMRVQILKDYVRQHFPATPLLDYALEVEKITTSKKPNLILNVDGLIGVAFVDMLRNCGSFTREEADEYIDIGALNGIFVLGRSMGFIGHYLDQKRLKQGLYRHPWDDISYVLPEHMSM
inactive: [1] 0.011 | [2] 0.03 | [3] 0.004 | [4] 0.03 | [5] 0.023

AMPD3 isoform 4 (UniProt Q01432)
UniProt Q01432, sequence (Q01432 whole entry, looked up): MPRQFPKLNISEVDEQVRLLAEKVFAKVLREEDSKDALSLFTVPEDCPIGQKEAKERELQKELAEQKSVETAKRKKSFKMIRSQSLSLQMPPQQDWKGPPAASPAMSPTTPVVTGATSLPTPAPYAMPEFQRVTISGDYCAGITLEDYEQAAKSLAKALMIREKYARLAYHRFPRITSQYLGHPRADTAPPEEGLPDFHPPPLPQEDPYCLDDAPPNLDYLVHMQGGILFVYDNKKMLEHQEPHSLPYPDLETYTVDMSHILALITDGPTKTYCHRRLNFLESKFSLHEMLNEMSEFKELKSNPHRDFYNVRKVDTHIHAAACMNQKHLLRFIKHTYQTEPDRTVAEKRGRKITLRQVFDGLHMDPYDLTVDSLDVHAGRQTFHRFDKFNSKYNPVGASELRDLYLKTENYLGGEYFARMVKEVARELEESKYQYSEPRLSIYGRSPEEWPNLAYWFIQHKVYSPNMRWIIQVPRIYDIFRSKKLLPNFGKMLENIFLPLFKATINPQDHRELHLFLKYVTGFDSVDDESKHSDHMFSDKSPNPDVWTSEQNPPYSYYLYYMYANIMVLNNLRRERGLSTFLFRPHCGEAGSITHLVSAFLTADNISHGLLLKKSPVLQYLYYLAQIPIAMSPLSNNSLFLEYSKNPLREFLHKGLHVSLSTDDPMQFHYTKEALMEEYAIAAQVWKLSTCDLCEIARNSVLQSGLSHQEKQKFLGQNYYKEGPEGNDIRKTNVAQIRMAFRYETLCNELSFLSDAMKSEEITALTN
inactive: [1] 0.02 | [2] -0.021 | [3] -0.012 | [4] 0.018 | [5] 0.093

ALDH1L2 (UniProt Q3SY69)
inactive: [1] 0.015 | [2] 0.041 | [3] 0.052 | [4] -0.009 | [5] -0.023

ANXA2 isoform 2 (UniProt P07355)
inactive: [1] 0 | [2] -0.005 | [3] -0.019 | [4] 0.024 | [5] 0.02

ADK (UniProt P55263)
UniProt P55263, sequence (P55263 whole entry, looked up): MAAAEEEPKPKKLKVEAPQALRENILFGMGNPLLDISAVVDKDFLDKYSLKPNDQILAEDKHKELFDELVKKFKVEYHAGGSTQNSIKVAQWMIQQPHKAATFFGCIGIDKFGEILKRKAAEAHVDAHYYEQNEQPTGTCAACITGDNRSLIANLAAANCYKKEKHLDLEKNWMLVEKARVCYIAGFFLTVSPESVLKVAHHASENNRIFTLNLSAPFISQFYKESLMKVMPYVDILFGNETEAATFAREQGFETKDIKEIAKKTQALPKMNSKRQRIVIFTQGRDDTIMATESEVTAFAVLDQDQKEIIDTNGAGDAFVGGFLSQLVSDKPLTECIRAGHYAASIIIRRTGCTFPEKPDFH
inactive: [1] 0.059 | [2] -0.035 | [3] 0.051 | [4] -0.036 | [5] -0.133

AIMP2 (UniProt Q13155)
inactive: [1] -0.028 | [2] 0.021 | [3] 0.013 | [4] 0.036 | [5] 0.041

AHCYL1 (UniProt O43865)
inactive: [1] -0.011 | [2] -0.003 | [3] -0.011 | [4] 0.034 | [5] 0.006

ANKRD27 (UniProt Q96NW4)
inactive: [1] -0.025 | [2] 0.022 | [3] -0.011 | [4] 0.042 | [5] -0.002

ACSL4 (UniProt O60488)
inactive: [1] -0.058 | [2] 0.046 | [3] 0.032 | [4] -0.106 | [5] 0.038

ASPH (UniProt Q12797)
UniProt Q12797, sequence (Q12797 whole entry, looked up): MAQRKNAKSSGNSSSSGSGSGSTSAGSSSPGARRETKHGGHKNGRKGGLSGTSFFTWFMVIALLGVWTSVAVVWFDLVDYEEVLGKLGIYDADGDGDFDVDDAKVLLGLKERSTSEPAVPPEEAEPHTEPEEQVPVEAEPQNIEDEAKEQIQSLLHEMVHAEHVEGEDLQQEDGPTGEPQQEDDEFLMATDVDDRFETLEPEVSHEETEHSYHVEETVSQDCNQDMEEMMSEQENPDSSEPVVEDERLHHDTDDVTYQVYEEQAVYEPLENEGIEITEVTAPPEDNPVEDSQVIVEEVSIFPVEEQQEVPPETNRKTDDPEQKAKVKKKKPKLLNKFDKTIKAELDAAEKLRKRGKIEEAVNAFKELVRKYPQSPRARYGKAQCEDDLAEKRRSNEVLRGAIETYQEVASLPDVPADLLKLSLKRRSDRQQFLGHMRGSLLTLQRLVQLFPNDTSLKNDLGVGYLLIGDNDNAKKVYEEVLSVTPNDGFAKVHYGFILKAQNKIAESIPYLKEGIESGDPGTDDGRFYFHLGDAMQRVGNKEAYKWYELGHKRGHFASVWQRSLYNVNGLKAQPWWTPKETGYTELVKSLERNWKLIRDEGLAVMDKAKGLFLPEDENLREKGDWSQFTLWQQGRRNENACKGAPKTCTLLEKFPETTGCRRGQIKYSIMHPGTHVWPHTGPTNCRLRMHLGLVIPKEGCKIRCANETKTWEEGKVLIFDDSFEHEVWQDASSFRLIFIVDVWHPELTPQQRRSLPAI
inactive: [1] 0.006 | [2] 0.028 | [3] 0 | [4] -0.045 | [5] 0.026

ARHGAP21 (UniProt Q5T5U3)
inactive: [1] 0.031 | [2] 0.117 | [3] 0.031 | [4] 0.008 | [5] 0.124

ALG8 (UniProt Q9BVK2)
inactive: [1] 0.034 | [2] 0.001 | [3] 0.059 | [4] -0.013 | [5] -0.008

ANKRD52 (UniProt Q8NB46)
inactive: [1] -0.004 | [2] -0.036 | [3] 0.056 | [4] 0.055 | [5] 0.004

AIMP1 isoform 2 (UniProt Q12904)
UniProt Q12904, sequence (Q12904 whole entry, looked up): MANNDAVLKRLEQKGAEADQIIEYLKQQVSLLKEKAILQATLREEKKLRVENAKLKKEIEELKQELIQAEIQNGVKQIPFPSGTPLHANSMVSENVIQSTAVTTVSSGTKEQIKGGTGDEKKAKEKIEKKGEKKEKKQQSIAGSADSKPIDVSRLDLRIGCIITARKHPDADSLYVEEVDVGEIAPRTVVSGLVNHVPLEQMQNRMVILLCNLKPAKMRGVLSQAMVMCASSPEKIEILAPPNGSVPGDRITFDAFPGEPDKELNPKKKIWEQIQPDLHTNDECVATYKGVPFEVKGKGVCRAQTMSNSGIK
inactive: [1] -0.033 | [2] 0.01 | [3] 0.006 | [4] 0.029 | [5] 0.044

ZC3HC1 (UniProt Q86WB0)
inactive: [6] -0.091 | [7] 0.07 | [8] 0.1 | [9] -0.032 | [10] -0.018

YAE1 (UniProt Q9NRH1)
UniProt Q9NRH1, sequence (Q9NRH1 whole entry, looked up): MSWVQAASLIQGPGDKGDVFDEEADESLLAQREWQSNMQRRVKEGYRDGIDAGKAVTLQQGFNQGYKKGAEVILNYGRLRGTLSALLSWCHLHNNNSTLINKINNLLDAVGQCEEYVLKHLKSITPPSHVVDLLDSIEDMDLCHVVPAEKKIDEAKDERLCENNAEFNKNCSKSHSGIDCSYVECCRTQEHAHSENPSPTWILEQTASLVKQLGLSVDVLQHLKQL
inactive: [6] -0.021 | [7] -0.111 | [8] 0.016 | [9] -0.014 | [10] 0.095

ARHGEF2 (UniProt V9GYF0)
inactive: [3] 0.098 | [4] 0.105

ACVR1 (UniProt Q04771)
inactive: [1] -0.052 | [2] -0.055 | [4] -0.102 | [5] -0.126

ZC3H18 (UniProt Q86VM9)
UniProt Q86VM9, sequence (Q86VM9 whole entry, looked up): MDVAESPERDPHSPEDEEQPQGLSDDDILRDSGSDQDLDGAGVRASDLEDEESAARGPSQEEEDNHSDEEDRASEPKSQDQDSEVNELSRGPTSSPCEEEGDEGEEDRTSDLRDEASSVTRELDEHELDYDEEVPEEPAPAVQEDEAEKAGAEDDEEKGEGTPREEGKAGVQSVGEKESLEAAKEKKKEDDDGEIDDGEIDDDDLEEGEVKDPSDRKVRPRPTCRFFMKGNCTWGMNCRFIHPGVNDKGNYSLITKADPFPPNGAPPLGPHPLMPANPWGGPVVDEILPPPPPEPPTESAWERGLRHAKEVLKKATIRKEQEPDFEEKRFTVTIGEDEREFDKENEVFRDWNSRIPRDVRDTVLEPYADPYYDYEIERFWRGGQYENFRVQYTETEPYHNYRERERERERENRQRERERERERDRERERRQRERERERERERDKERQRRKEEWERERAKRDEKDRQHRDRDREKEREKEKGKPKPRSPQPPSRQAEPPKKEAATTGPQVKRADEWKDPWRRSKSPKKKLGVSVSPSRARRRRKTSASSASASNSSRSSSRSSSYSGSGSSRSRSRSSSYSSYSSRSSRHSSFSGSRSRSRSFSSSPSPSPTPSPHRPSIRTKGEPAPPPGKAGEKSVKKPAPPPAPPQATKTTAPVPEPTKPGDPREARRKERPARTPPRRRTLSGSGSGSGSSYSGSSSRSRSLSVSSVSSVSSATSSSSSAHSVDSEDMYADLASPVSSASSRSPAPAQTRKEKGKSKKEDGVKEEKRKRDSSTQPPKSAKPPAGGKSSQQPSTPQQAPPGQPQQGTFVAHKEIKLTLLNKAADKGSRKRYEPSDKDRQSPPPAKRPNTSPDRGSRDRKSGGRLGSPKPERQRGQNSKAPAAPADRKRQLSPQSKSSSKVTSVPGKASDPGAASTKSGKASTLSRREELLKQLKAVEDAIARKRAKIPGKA
inactive: [6] 0.032 | [7] -0.031 | [8] 0.035 | [9] 0.021 | [10] 0.047
